Legend:
Assay in all cases: log2 ratio of Biotin-Ahx-Ub-VS probe labelling (fragment/DMSO); higher = less target engagement (more negative = stronger competition), active = hit call of the paper (q ≤ 0.05, log2 ratio ≤ -1)
Conditions in all cases: compound concentration: 200 uM; treatment time: 3 h
USP34 = USP34 (UniProt Q70CQ2)
In short: (§1)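 Average log2 ratios of fragment over vehicle were obtained by unpaired t-test from global-median-normalised Spectronaut label-free quantities. Proteins with ≥2 unique peptides were included. HEK293T lysate (495 µg per sample) was treated in triplicate with fragment at 200 µM or vehicle for 3 h, then with Biotin-Ahx-Ub-VS at 0.5 µM final for 1 h, and labelled DUBs were NeutrAvidin-enriched and run by diaPASEF LC-MS/MS.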

USP36 = target: T1, USP36 (UniProt Q9P275)
T1 sequence (whole entry): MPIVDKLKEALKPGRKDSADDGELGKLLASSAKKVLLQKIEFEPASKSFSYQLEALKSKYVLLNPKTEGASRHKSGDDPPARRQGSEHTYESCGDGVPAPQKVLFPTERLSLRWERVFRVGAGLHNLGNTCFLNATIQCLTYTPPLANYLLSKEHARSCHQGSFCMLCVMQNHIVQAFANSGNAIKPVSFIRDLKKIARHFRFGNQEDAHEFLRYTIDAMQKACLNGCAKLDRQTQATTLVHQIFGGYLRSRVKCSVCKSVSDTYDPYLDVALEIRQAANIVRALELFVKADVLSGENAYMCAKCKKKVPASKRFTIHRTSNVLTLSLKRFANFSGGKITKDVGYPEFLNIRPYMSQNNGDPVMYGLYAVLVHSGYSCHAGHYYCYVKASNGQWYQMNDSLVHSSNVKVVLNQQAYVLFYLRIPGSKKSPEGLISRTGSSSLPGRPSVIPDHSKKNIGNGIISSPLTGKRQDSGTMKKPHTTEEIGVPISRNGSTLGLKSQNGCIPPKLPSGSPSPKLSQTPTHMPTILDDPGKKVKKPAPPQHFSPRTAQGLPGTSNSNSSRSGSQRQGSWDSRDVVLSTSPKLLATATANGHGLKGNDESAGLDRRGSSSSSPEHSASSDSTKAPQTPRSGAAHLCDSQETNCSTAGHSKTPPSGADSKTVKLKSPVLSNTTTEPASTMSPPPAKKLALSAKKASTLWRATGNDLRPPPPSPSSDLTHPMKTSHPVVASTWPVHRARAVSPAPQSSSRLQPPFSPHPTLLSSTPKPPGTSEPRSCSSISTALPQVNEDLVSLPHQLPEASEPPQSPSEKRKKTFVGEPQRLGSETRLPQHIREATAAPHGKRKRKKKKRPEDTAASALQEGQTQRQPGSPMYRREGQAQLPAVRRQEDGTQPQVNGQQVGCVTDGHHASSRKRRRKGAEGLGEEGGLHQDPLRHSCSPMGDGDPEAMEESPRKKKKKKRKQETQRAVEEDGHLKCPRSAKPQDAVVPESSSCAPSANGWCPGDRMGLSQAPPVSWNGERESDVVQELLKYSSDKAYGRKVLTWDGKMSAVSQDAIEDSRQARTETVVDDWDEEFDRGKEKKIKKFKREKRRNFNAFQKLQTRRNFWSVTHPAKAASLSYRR
In short: as §1

USP38 = target: T2, USP38 (UniProt Q8NB14)
T2 sequence (whole entry): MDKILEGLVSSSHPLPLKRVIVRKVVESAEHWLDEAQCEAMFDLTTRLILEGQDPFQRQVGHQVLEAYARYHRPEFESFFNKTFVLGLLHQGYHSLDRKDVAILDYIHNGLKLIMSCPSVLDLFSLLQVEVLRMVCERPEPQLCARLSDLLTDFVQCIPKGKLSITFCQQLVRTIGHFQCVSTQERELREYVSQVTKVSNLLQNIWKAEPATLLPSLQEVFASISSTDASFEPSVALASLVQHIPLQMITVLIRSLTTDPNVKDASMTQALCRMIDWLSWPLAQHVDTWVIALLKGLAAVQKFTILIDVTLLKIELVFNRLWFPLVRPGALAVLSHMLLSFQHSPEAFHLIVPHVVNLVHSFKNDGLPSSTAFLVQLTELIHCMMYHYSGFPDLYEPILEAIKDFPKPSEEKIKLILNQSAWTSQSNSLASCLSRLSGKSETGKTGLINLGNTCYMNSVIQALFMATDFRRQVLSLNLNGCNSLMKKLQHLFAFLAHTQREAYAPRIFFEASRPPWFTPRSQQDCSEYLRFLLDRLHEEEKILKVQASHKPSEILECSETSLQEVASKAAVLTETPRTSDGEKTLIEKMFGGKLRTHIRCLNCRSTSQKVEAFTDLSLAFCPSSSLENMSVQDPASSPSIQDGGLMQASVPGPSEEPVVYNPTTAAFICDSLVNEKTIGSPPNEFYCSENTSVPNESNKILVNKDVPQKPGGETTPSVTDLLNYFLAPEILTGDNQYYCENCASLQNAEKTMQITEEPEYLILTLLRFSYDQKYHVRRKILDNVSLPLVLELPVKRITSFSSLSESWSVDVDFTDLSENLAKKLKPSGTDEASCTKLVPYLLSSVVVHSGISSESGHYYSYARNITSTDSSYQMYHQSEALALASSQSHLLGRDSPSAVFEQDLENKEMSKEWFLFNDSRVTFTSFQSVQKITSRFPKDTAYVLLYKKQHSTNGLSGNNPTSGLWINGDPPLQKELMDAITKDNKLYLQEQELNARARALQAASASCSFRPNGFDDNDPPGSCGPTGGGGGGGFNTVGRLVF
In short: as §1

USP39 = target: T3, USP39 (UniProt Q53GS9)
T3 sequence (whole entry): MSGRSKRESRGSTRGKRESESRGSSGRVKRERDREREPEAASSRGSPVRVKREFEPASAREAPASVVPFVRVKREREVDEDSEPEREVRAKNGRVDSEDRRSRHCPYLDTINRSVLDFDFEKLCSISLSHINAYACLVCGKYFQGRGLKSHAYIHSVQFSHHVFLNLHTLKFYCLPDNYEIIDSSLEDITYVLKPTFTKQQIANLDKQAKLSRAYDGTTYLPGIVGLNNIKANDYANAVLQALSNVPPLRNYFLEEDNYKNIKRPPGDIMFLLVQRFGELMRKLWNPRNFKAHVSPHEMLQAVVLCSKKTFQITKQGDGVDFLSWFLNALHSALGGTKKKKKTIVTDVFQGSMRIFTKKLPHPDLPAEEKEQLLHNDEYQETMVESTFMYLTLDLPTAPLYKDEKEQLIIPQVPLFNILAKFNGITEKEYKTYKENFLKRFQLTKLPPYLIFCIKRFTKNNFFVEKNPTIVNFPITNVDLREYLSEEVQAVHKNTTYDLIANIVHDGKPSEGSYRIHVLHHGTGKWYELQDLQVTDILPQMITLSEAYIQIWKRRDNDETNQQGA
In short: as §1

USP4 = target: T4, USP4 (UniProt Q13107)
T4 sequence (whole entry): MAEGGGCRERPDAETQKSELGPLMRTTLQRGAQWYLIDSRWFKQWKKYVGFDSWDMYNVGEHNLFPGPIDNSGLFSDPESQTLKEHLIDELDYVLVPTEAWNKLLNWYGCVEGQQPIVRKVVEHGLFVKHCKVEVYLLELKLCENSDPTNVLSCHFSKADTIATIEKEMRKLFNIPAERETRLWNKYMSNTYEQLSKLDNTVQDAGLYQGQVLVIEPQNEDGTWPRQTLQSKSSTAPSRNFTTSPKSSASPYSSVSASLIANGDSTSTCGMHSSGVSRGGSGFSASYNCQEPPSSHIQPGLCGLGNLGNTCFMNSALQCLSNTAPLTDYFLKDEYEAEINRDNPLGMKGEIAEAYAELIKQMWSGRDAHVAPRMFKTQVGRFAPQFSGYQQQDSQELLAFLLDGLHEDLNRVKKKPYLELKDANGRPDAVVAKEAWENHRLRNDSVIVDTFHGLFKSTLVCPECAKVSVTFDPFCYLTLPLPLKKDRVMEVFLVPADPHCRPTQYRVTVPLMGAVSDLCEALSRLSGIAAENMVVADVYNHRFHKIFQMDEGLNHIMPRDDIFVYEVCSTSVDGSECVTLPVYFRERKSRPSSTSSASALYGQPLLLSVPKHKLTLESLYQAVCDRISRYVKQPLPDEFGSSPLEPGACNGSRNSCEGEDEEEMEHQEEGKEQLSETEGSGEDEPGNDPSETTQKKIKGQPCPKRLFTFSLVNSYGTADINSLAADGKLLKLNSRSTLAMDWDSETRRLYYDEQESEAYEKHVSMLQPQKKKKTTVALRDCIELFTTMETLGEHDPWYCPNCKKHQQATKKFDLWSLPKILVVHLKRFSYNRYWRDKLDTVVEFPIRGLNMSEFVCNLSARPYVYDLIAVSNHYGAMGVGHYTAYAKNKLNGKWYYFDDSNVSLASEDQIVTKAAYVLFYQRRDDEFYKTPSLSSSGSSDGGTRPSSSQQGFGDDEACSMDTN
In short: as §1

Measured: log2 ratio of Biotin-Ahx-Ub-VS probe labelling

Chain of USP34 (Q70CQ2 whole entry, the tested form may be a part): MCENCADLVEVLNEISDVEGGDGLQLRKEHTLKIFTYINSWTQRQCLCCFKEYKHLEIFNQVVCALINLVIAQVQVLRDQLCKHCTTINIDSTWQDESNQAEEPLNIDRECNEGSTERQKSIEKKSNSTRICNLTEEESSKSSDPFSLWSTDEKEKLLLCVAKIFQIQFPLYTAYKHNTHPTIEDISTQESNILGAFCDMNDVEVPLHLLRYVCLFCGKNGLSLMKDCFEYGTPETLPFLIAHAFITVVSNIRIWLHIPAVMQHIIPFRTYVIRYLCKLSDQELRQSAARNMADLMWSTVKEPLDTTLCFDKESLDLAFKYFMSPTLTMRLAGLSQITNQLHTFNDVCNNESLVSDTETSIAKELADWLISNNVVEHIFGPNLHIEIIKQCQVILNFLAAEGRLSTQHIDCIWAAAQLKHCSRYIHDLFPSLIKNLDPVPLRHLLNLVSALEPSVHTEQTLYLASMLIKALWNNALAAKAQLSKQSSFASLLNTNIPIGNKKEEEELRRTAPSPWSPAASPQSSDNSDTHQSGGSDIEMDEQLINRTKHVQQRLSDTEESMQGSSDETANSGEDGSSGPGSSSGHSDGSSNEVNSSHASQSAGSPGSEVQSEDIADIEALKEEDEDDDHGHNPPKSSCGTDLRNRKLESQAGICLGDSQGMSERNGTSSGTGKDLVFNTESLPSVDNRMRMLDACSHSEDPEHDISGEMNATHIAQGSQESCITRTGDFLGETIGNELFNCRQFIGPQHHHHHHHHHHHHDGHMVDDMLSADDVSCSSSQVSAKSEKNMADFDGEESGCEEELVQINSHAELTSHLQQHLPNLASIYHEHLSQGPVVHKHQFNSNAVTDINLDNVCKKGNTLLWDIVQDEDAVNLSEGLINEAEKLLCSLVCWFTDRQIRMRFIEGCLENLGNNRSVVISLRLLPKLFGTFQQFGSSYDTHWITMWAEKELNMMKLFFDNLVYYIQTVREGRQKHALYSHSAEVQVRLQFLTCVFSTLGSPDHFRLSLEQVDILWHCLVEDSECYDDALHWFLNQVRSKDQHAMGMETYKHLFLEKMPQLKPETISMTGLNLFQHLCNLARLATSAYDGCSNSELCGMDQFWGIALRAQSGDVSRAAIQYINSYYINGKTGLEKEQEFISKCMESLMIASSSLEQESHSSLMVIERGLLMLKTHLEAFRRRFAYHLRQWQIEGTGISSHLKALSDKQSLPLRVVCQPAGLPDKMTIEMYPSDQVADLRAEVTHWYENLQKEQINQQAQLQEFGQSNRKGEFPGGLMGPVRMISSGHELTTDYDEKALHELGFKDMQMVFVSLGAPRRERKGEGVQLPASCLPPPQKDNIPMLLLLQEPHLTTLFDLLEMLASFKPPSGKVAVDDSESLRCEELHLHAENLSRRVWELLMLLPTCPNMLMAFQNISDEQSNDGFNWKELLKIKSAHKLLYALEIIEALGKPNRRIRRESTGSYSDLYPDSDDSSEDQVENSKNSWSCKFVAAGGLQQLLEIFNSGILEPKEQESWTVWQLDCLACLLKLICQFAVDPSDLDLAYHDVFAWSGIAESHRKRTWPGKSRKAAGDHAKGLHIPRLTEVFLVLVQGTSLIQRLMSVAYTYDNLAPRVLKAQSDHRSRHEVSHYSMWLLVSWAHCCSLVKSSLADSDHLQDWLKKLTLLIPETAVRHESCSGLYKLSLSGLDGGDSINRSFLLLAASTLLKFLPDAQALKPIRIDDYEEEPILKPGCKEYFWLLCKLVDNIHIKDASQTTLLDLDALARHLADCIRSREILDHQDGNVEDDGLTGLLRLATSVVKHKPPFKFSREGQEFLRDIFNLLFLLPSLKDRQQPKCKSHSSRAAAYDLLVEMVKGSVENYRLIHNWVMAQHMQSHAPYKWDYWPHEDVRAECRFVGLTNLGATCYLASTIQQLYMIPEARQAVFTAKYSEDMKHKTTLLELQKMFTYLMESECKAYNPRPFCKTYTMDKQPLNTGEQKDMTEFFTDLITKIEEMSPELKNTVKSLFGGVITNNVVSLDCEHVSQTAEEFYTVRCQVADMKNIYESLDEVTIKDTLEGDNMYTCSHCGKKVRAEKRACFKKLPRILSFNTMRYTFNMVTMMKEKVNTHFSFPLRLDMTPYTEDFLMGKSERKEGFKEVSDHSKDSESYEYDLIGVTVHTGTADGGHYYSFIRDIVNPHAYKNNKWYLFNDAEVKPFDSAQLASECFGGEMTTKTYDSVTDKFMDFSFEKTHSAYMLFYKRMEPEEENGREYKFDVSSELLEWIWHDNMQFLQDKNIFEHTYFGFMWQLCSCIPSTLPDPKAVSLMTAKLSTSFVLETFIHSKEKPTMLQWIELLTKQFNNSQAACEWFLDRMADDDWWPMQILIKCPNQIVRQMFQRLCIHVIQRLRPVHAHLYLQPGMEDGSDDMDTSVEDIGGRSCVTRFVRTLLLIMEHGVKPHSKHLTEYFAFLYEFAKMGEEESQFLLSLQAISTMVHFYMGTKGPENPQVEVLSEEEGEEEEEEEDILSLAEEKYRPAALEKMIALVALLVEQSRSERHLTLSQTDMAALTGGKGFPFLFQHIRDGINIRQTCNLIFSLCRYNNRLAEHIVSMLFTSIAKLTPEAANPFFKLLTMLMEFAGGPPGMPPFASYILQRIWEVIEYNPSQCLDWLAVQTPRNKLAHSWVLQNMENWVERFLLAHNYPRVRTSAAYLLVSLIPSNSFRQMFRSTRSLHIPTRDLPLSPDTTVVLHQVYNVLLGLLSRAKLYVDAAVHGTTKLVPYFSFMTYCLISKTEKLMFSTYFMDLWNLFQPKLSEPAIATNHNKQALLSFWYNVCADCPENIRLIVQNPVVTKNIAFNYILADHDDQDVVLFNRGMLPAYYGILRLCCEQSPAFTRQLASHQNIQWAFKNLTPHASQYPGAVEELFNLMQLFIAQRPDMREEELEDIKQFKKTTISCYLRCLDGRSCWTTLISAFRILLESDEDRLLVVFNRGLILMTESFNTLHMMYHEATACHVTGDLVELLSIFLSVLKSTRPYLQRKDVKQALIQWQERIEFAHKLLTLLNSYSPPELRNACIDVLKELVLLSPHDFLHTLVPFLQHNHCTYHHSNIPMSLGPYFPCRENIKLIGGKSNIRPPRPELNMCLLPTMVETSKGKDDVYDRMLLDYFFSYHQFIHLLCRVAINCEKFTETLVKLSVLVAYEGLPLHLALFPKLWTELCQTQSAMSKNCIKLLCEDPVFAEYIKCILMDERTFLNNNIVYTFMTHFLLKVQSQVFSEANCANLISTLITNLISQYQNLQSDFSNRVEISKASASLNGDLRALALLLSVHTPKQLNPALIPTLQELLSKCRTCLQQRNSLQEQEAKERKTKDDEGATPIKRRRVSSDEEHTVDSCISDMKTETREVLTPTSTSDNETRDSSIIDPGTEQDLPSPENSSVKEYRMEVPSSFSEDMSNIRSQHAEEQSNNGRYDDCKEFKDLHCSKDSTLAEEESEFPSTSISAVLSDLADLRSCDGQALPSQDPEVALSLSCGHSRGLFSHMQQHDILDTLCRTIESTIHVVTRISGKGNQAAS

Cl.O=C(CN1CCN(C(=O)CCl)CC1)Nc1ccc(F)cc1
inactive: USP34 0.1 | USP36 -0.231 | USP38 -0.043 | USP39 0.0696 | USP4 0.142
